From PubChem BioAssay AID1159580 (chemical genetic matrix, 2015)
Several values for one entry are separate records, joined by “and”; a condition that tells them apart may be missing. Equal values may be shown once. Among all 5,500 compounds or so, about 2,000 (36%) were called active. Not shown: some 18% with an inconclusive outcome. No stated cut-off is given here; in the data, active means normalized growth mostly below about 0.91 (no sharp cut-off); inconclusive means no clear call, values can overlap the other calls; inactive means mostly above about 0.92. The list shows a part of the results.

Experiment: chemical genetic growth profiling, strain panel (AID 1159580);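 further: tested at 20 µM; growth read once vehicle control cultures reached saturation at 30 °C; 1 = growth at the plate median or of vehicle wells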
Settings: S. cerevisiae deletion strains, growth OD

Measured: normalized growth

CC(C)c1ccc2c(c1)CCC1[C@](C)(CN)CCC[C@]21C (stereo partly specified)
0.183 (active) and 0.967 (inactive): locus YHR030C, strain SLT2, stronger effect = lower value
active: locus YAL013W, strain DEP1, stronger effect = lower value 0.598 | locus YAL021C, strain ccr4, stronger effect = lower value 0.819 | locus YAL026C, strain drs2, stronger effect = lower value 0.0819 | locus YBR021W, strain FUR4, stronger effect = lower value 0.392 | locus YCL029C, strain bik1, stronger effect = lower value 0.652 | locus YDL035C, strain GPR1, stronger effect = lower value 0.253 | locus YDL074C, strain BRE1, stronger effect = lower value 0.45 | locus YDL101C, strain DUN1, stronger effect = lower value 0.199 | locus YDL134C, strain PPH21, stronger effect = lower value 0.486 | locus YDL185W, strain tfp1, stronger effect = lower value 0.88 | locus YDL192W, strain arf1, stronger effect = lower value 0.0814 | locus YDR069C, strain doa4, stronger effect = lower value 0.839 | locus YDR101C, strain arx1, stronger effect = lower value 0.13 | locus YDR150W, strain NUM1, stronger effect = lower value 0.786 | locus YDR162C, strain NBP2, stronger effect = lower value 0.0633 | locus YDR318W, strain mcm21, stronger effect = lower value 0.457 | locus YDR388W, stronger effect = lower value 0.284 | locus YDR392W, strain spt3, stronger effect = lower value 0.5 | locus YDR502C, strain sam2, stronger effect = lower value 0.0848 | locus YEL061C, strain CIN8, stronger effect = lower value 0.65 | locus YER110C, stronger effect = lower value 0.684 | locus YER155C, strain BEM2 (second series), stronger effect = lower value 0.367 | locus YER167W, strain BCK2, stronger effect = lower value 0.661 | locus YFR010W, strain ubp6, stronger effect = lower value 0.811 | locus YGL078C, strain dbp3, stronger effect = lower value 0.906 | locus YGL086W, strain mad1, stronger effect = lower value 0.167 | locus YGL248W, strain PDE1, stronger effect = lower value 0.368 | locus YGR078C, strain PAC10, stronger effect = lower value 0.334 | locus YGR135W, strain pre9, stronger effect = lower value 0.117 | locus YGR229C, strain SMI1, stronger effect = lower value 0.0707 | locus YGR252W, strain gcn5, stronger effect = lower value 0.174 | locus YHR079C, strain IRE1 (second series), stronger effect = lower value 0.646 | locus YHR129C, strain ARP1, stronger effect = lower value 0.701 | locus YHR200W, strain rpn10, stronger effect = lower value 0.162 | locus YIL066C, strain RNR3, stronger effect = lower value 0.34 | locus YIL073C, strain SPO22, stronger effect = lower value 0.147 | locus YIR030C, strain dcg1, stronger effect = lower value 0.19 | locus YJL166W, strain qcr8, stronger effect = lower value 0.894 | locus YJL168C, strain set2, stronger effect = lower value 0.714 | locus YJL187C, strain SWE1 (second series), stronger effect = lower value 0.243 | locus YJR043C, strain POL32, stronger effect = lower value 0.635 | locus YJR075W, strain HOC1, stronger effect = lower value 0.392
0.108 (active) and 0.995 (inactive): locus YJL095W, strain BCK1, stronger effect = lower value
inactive: locus YAL030W, strain snc1, stronger effect = lower value 1.01 | locus YBL061C, strain skt5, stronger effect = lower value 1.01 | locus YBR009C, strain hhf1, stronger effect = lower value 0.927 | locus YBR023C, strain chs3, stronger effect = lower value 0.947 | locus YBR171W, strain sec66, stronger effect = lower value 1.02 | locus YBR229C, strain ROT2, stronger effect = lower value 0.925 | locus YBR231C, strain swc5, stronger effect = lower value 0.974 | locus YBR279W, strain paf1, stronger effect = lower value 0.976 | locus YCL011C, strain gbp2, stronger effect = lower value 0.942 | locus YCL016C, strain dcc1, stronger effect = lower value 0.952 | locus YCL061C, strain MRC1, stronger effect = lower value 0.983 | locus YCL069W, strain vba3, stronger effect = lower value 1 | locus YCR088W, strain abp1, stronger effect = lower value 1.01 | locus YDL005C, strain med2, stronger effect = lower value 1.03 | locus YDL040C, strain nat1, stronger effect = lower value 1.01 | locus YDR001C, strain nth1, stronger effect = lower value 1.02 | locus YDR137W, strain rgp1, stronger effect = lower value 1.03 | locus YDR159W, strain sac3, stronger effect = lower value 1.02 | locus YDR195W, strain ref2 1.1 | locus YDR297W, strain sur2, stronger effect = lower value 0.992 | locus YDR334W, strain swr1, stronger effect = lower value 1.01 | locus YDR335W, strain msn5, stronger effect = lower value 0.969 | locus YEL003W, strain gim4, stronger effect = lower value 0.927 | locus YEL037C, strain rad23, stronger effect = lower value 1.01 | locus YEL061C, strain CIN8 (second series), stronger effect = lower value 1.01 | locus YER015W, strain faa2, stronger effect = lower value 0.951 | locus YER016W, strain bim1, stronger effect = lower value 1.02 | locus YER111C, strain swi4, stronger effect = lower value 1.03 | locus YGL167C, strain pmr1, stronger effect = lower value 1.01 | locus YGL173C, strain kem1, stronger effect = lower value 0.971 | locus YGL227W, strain vid30, stronger effect = lower value 1.02 | locus YGL240W, strain doc1, stronger effect = lower value 0.959 | locus YGL253W, strain hxk2, stronger effect = lower value 0.973 | locus YHR013C, strain ard1, stronger effect = lower value 0.886 | locus YHR027C, strain rpn1, stronger effect = lower value 1.02 | locus YHR079C, strain IRE1, stronger effect = lower value 0.964 | locus YHR094C, strain hxt1, stronger effect = lower value 0.949 | locus YHR142W, strain chs7, stronger effect = lower value 0.89 | locus YIL125W, strain kgd1, stronger effect = lower value 0.961 | locus YJL092W, strain hpr5, stronger effect = lower value 0.991 | locus YJL095W, strain BCK1 (second series), stronger effect = lower value 0.995 | locus YJL115W, strain asf1, stronger effect = lower value 1.01 | locus YJL129C, strain trk1, stronger effect = lower value 0.954 | locus YJL134W, strain LCB3, stronger effect = lower value 0.987 | locus YJL154C, strain vps35, stronger effect = lower value 1.02 | locus YJL164C, strain tpk1, stronger effect = lower value 0.931 | locus YJR066W, strain TOR1, stronger effect = lower value 0.919
